Compound activity (PubChem BioAssay)
BAZ2B inh = qHTS Assay for Inhibitors of BAZ2B. Bromodomain adjacent to zinc finger domain protein 2B (Homo sapiens), Q9UIF8. AlphaScreen BAZ2B-H3K14Ac peptide displacement. Potency, µM (top dose mostly 114 µM), most hits filed as inhibitors. hit rate 4.4% among 360,000; further: nearly all actives have a fitted effect of over 60% in size
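Protein-peptide AlphaScreen: BAZ2B 50 nM, b-H3K14Ac 50 nM, 1x PBS pH 7.4 + 0.01% Tween-20. Preincubation 30 min RT; cpd 30 min RT (top 110 uM); beads 20 min RT, light-protected.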
L3MBTL1 inh = qHTS Assay for the Inhibitors of L3MBTL1 | AlphaScreen L3MBTL1–H3K9me1 peptide binding | Potency, µM (titrated, usually from 57.1 µM), most hits filed as inhibitors | hit rate 0.66% among 230,000; further: nearly all actives have a fitted effect of over 60% in size
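L3MBTL1 (50 nM) pre-complexed 30 min with biotinylated H3(1-15)K9me1 peptide (75 nM), then compounds added for 30 min at room temperature; AlphaScreen streptavidin donor/nickel chelate acceptor beads (10 ug/mL final) read after 30 min dark incubation.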
G9a block = qHTS Assay for Inhibitors of Histone Lysine Methyltransferase G9a; G9a H3K9 monomethylation, AlphaScreen, 2 h; Potency, µM (top dose mostly 102 µM), actives largely listed as inhibitors; hit rate 8.8% among 350,000; AID 504332, 2011; further: nearly all actives have a fitted effect of over 75% in size
Target sequence (Q96KQ7 913-1193 limits assumed): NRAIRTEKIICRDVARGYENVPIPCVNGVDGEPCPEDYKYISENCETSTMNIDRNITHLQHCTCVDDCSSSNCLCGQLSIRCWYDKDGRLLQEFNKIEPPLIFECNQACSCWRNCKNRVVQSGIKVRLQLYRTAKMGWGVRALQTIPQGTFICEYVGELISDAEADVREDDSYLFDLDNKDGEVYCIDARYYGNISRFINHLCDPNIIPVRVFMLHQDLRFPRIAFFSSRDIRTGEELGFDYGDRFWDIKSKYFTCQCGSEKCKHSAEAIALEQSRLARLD
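G9a (20 nM) preincubated 15 min RT with compounds, then 500 nM biotinylated H3K9 peptide and 20 uM SAM added; 2 h RT reaction. Monomethyl-H3K9 product detected by AlphaScreen with anti-H3K9me1 antibody, streptavidin donor and anti-rabbit IgG acceptor beads.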
JMJD2A Tudor inh = qHTS Assay for Inhibitors of JMJD2A-Tudor Domain. AlphaScreen JMJD2A-Tudor / H3K4me3 peptide binding. hit rate 4.4% among 390,000. Potency, µM (titrated, usually from 114 µM), usual class: inhibitors; further: nearly all actives have a fitted effect of over 50% in size
HP1b binding inh = HTS for Inhibitors of HP1-beta Chromodomain Interactions with Methylated Histone Tails; hit rate 0.56% among 390,000; Potency, µM (titrated, usually from 114 µM), usual class: inhibitors; AlphaScreen HP1-beta / biotin-H3K9me3 peptide binding; Chromobox protein homolog 1 (Homo sapiens), P83916; further: nearly all actives have a fitted effect of over 70% in size
Target sequence (P83916 whole entry, looked up): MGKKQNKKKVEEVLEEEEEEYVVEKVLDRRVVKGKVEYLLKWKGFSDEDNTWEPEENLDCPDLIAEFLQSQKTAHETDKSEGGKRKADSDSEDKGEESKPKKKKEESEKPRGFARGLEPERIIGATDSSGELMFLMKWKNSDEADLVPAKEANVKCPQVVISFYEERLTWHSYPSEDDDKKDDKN
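HP1-beta protein (50 nM final) preincubated 30 min at room temperature with biotinylated H3(1-18)K9me3 peptide (50 nM) in PBS pH 7.4, 0.01% Tween-20, then compound added for 30 min. AlphaScreen streptavidin donor/nickel chelate acceptor beads (10 ug/mL final), 30 min dark, luminescence read.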
Sfp inh = qHTS Assay for Inhibitors of Bacillus subtilis Sfp phosphopantetheinyl transferase (PPTase) | 4'-phosphopantetheinyl transferase ffp (Bacillus subtilis), Q9F4F7 | Biochemical Sfp PPTase activity, qHTS | Potency, µM, usual class: inhibitors | hit rate 3.5% among 310,000;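 further: the enzyme is Sfp with the accession as filed and its product quenches rhodamine fluorescence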
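Reaction rates are the 30-min fluorescence difference (ex 525, em 598 nm) in wells containing 15 nM Sfp, 5 uM rhodamine-CoA and 12.5 uM BHQ-2-YbbR at pH 7.6 with 10 mM MgCl2.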
Hits are given with their value; . = inactive; ? = inconclusive; / = no result given; [ ] = remark or other dose. The list is not random: actives were taken first. Their share in the collection is about 12%. The call rests on the fitted dose curve; in most records, active means well fitted curve in the direction sought with a large enough effect; inconclusive means small, poorly fitted or top-dose-only effect, or another doubt; inactive means no such curve, though single readings can be large; an effect the other way counts as inactive or inconclusive.

SMILES | BAZ2B inh | L3MBTL1 inh | G9a block | JMJD2A Tudor inh | HP1b binding inh | Sfp inh
Clc1cccc(OCc2nc(-c3ccncc3)n[nH]2)c1 | . | . | . | . | . | .
O=C(NC1CCCCCCC1)c1ccco1 | . | . | .[12.7 µM] | . | . | .
Cc1cc(NC(=O)/C=C/c2ccco2)ccc1NC(=O)c1ccccc1 | . | . | ? | . | . | 13µM
COc1ccccc1Nc1nnc(SCc2cc(=O)n3ccsc3n2)s1 | . | ? | ? | . | . | .
Cc1ccc(C(=O)CSc2nsc(C)c2C#N)cc1 | . | . | 4.5µM | . | . | 20µM
Cc1ncc(S(=O)(=O)c2ccccc2)c(-c2ccc(Cl)cc2Cl)n1 | . | . | . | . | . | .
CCOC(=O)c1noc2nc(C)n(Cc3ccc([N+](=O)[O-])cc3)c(=O)c12 | . | / | . | 20µM | . | /
Cc1ccc(S(=O)(=O)/N=C2\C=C(Nc3cccc(C(=O)O)c3)C(=O)c3ccccc32)cc1 | 13µM | / | 10µM | 45µM | ? | .
CC1CCCCN1C(=O)c1cccc(NC2=C(Cl)C(=O)N(Cc3ccccc3)C2=O)c1 (stereo not given) | . | . | .[12.7 µM] | ? | . | /
CCOC(=O)c1cc(S(=O)(=O)Nc2cc(C)c(Cl)cc2OC)[nH]n1 | . | / | 14µM | ? | . | /
COc1ccc(NC(=O)COC(=O)c2ccc(Cl)c(S(N)(=O)=O)c2)c([N+](=O)[O-])c1 | . | . | / | . | . | .
COc1ccc(OC)c(NC2=C(Cl)C(=O)N(Cc3ccccc3)C2=O)c1 | 22µM | ? | . | 14µM | ? | .
O=[N+]([O-])c1ccccc1/C=N/N1CCN(Cc2ccccc2)CC1 | 28µM | ? | 40µM | 25µM | ? | .
Cc1ccc(OCC(=O)Nc2nnc(S(=O)(=O)N3CCc4ccccc43)s2)cc1 | . | / | . | . | . | /
Clc1ccc(OCCOCCNCc2ccccc2)cc1Cl | ? | . | / | 25.1µM | . | .
CN1C(=O)N(C)C2=NNC=NC2(O)C1=O (stereo not given) | / | / | / | / | / | .
CC(=O)c1cccc(NC(=O)COC(=O)c2cccs2)c1 | . | ? | . | ? | . | .
COc1ccc(CC(=O)N2CCN(c3ccccc3OC)CC2)cc1OC | . | . | ? | . | . | .
CCOC(=O)c1c(NC(C)=O)sc(C(=O)NC2CCCC2)c1C | . | / | . | . | . | .
O=C(O)/C=C\C(=O)Nc1ccc(N2CCN(c3cccc(Cl)c3)CC2)cc1 | 35µM | . | / | .[11.4 µM] | ? | .
COc1ccc(CCNC(=O)CC(Cc2ccc(C)cc2)C(=O)O)cc1OC (stereo not given) | . | / | . | . | . | .
COc1cc(/C=C2\CCCc3c2nc2ccccc2c3C(=O)O)cc(Br)c1O | ? | / | 40µM | . | . | .
C/C(=N\NC(=S)Nc1cccc(C)c1)c1ccco1 | . | . | / | ? | ? | .
Cc1ccc(C)c(N2CCN(c3c(CN4CCCC4)c(=O)oc4ccccc34)CC2)c1 | . | / | . | . | . | /
COc1cc(/C=C/c2nc3ccccc3c(=O)[nH]2)cc(Br)c1O | ? | / | ? | . | . | .
SMILES | BAZ2B inh | L3MBTL1 inh | G9a block | JMJD2A Tudor inh | HP1b binding inh | Sfp inh
C[C@]12CCC(=O)C=C1C=C[C@@H]1[C@@H]2CC[C@@]2(C)[C@H]1CC[C@@]21CCC(=O)O1 | . | / | . | . | . | .
CN1CCN(/N=C/c2cccc(Cl)c2Cl)CC1 | ? | . | 40µM | ? | . | .
COc1ccccc1CNC(=O)Cc1csc2nc(-c3ccc(F)cc3)cn12 | . | / | . | . | . | /
CCn1c2c(c(=O)n3ncc(C(=O)Nc4ccc(C(=O)OC)cc4)c13)CN(Cc1ccc(OC)cc1)CC2 | . | / | 28.2µM | ? | . | /
C(=N\Nc1ccc(-n2ccnc2)nn1)/c1ccccc1 | ? | / | . | . | . | 89.1µM
COc1ccc(-c2nc(CSCC(=O)NC3CCCc4ccccc43)c(C)o2)cc1OC (stereo not given) | ? | / | 45µM | ? | . | .
N[C@H](CC(=O)O)C(=O)O | / | / | . | / | / | ?
COc1cc2ccnc(Cc3cccc(OC)c3OC)c2cc1OC | . | . | . | 79µM | . | .
Cc1nc(C(C)NC(=O)c2ccc(OC3CCN(Cc4ccccn4)CC3)cc2)c(C)s1 (stereo not given) | 79µM | / | . | . | . | .
O=C(N/N=C/c1ccccc1)c1ccc(CN2C(=O)c3cccc4cccc2c34)cc1 | . | . | . | ? | . | .
O=c1[nH]c(=S)[nH]cc1Oc1ccc(Cl)cc1 | / | / | / | ? | . | /
O=C(O)/C(=C\c1ccc(-c2ccccc2[N+](=O)[O-])o1)c1ccccc1 | ? | . | ? | ? | . | .
COc1ccc(C/C(C)=N/NC(=S)Nc2ccccc2)cc1 | . | . | ? | . | . | ?
Cc1ccc(CNC(=O)c2ccc3c(c2)CCN3S(=O)(=O)c2ccccc2)cc1 | . | / | 5.6µM | . | . | /
COc1ccc2[nH]c3c(=O)n(Cc4ccc(C(=O)N5CCCC5)cc4)c(=S)[nH]c3c2c1 | . | / | 7.9µM | 6.3µM | ? | .
CCCCNC(=O)C(c1ccc(OCC(=O)OC)c(C(=O)OC)c1)N(Cc1ccccc1)C(=O)CCCCCN1C(=O)NC(c2ccc(-c3ccccc3)cc2)C(C(=O)OCc2ccccc2)=C1C (stereo not given) | / | / | / | / | / | .
COc1ccc(-c2cn(-c3ccc(C)cc3C)c(=O)[nH]2)cc1OC | . | . | 11.2µM | . | . | .
COc1ccc(-c2ccc(C(c3c(C)[nH][nH]c3=O)c3c(C)[nH][nH]c3=O)o2)c([N+](=O)[O-])c1 | 39.8µM | . | 3.98µM | ? | . | 20µM
O=C(CCn1c2c(c3ccccc31)CCCC2)NNC(=O)c1ccccc1C(=O)O | 71µM | . | / | . | . | .
COc1ccc(N2CCN(C(=O)c3ccc(CSc4ccccc4)cc3)CC2)cc1 | 45µM | . | ? | ? | ? | .
O=C(N/N=C/C=C/c1ccco1)c1cccnc1 | . | / | 8.9µM | . | . | 35µM
CC(C)CN(CC(C)C)CC(O)COc1ccc([N+](=O)[O-])cc1 (stereo not given) | . | . | . | . | . | .
O=C(CCCN1C(=O)c2ccccc2C1=O)Nc1nncs1 | . | . | . | . | . | .
CC(=O)CSc1nsc(SCC(C)=O)c1C#N | . | . | 8.9µM | . | . | .
Cc1ccc(-n2cc(CN(C)Cc3nccn3C)c(-c3ccc(F)cc3)n2)cc1 | 20µM | . | / | 45µM | ? | .
O=C(CN1C(=O)NC2(CCCCC2)C1=O)Nc1nc2c(F)cc(F)cc2s1 | . | . | 50µM | . | . | /
CCOC(=O)c1c(NC(=O)CSc2nc(-c3ccccc3)cc(C(F)(F)F)n2)sc(C)c1C | . | / | 6.31µM | . | . | /
CN1CCCN(C(=O)c2ccc(Cl)c(S(=O)(=O)N(C)c3ccccc3)c2)CC1 | . | . | 50µM | . | . | .
